From PubChem BioAssay (NCATS)
Values joined by “and” are separate entries in the source; they are usually repeats but may differ in a detail not shown here. Identical values can stand only once. Results filed as inconclusive are left out. Active and inactive are the calls of the source. Unless noted, calls follow the shape of the dose curve; as a rule, active = well fitted curve in the direction sought with a large enough effect; inconclusive = small, poorly fitted or top-dose-only effect, or another doubt; inactive = no such curve, though single readings can be large; an effect the other way counts as inactive or inconclusive.

Tests used:
[1] = molecular target: Mitogen-activated protein kinase 10 (Mus musculus) (UniProt Q61831); assay: JNK3 AlphaScreen Assay (AID 530; active = well fitted curve in either direction with a large enough effect, not every such curve was filed as active;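 also: kinase came from lysate of stimulated human HepG2 cells; signal reports phosphorylation of biotinylated GST-cJun 1-79 at Ser73 with 10 µM ATP; % is scaled to controls: 0 for no effect and ±100 for the full control effect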)
In short: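 Compound titrations were preincubated 15 minutes at room temperature with substrate, antibody and pre-activated JNK3-containing HepG2 lysate. Reactions were started with 10 uM ATP and stopped with EDTA-containing bead buffer for AlphaScreen detection.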

[2] = Cell Viability - Mesenchymal (AID 546);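 also: cells exposed to compound for 40 hours before reading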
In short: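 AC50 values reflect the drop in intracellular ATP in a human kidney mesenchymal line derived from normal glomeruli. Treatment lasts 40 hr at 37 °C in complete medium, and the signal comes from CellTiter-Glo luminescence.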

[3] = Cellular Toxicity (caspase-3) Jurkat (AID 655); conditions: Jurkat caspase-3 activation, luminescence; caspase-3 activation: at 92.2 µM (top of the series), DMSO = 0%, tamoxifen = 100%;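 also: cells exposed to compound for 16 h at 37 °C before reading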
In short: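 qHTS in human Jurkat T-cell leukemia line: 16 hr compound treatment at 37 °C, caspase-3/7 activity measured by Caspase-Glo luminescence. AC50 derived from Hill equation.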

[4] = Cellular Toxicity (caspase-3) BJ (AID 658);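 also: cells exposed to compound for 16 hours; 0% = DMSO basal and 100% = 10 µM staurosporine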
In short: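 Readout: Caspase-Glo 3/7 luminescence increase in BJ cells after 16 hr treatment at 37 °C. Staurosporine and tamoxifen served as positive controls; AC50 values came from Hill modelling of data normalized to DMSO and 10 uM staurosporine.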

[5] = Cellular Toxicity (caspase-3) MRC-5 (AID 659);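 also: cells exposed to compound for 16 h at 37 °C; 0% = DMSO basal and 100% = 10 µM staurosporine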
In short: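 Concentration-dependent caspase 3/7 activation is measured in human normal lung fibroblasts (MRC-5) following 16-hour treatment. AC50 values come from standard Hill-equation modeling of luminescence normalized to DMSO and 10 uM staurosporine.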

[6] = molecular target: Cytochrome P450 3A4 (Homo sapiens) (UniProt P08684); assay: qHTS Assay for Inhibitors and Substrates of Cytochrome P450 3A4 (AID 884); also: % is scaled to controls: 0 for no effect and ±100 for the full control effect; nearly all actives have a fitted effect of over 50% in size
Chain of Cytochrome P450 3A4 (Homo sapiens) (P08684 whole entry, looked up): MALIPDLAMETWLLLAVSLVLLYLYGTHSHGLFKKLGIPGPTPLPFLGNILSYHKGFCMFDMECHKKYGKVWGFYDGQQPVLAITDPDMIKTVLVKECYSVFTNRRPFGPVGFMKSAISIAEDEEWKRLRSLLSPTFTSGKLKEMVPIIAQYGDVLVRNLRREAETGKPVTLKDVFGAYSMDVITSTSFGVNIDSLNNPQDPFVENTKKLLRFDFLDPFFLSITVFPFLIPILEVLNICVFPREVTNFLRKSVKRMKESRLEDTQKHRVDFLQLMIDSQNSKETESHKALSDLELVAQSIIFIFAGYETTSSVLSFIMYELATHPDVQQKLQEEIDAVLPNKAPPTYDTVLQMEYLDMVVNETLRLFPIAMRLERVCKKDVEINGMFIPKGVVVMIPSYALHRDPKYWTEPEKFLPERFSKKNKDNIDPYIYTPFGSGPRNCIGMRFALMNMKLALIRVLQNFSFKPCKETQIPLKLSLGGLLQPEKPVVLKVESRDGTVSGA
In short: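 20 nM human CYP3A4 with 25 uM Luciferin-PPXE (at KM) in 200 mM KPO4, preincubated 10 min with compound; NADPH regeneration started a 60 min RT reaction. Luciferin detected by luminescence, normalized to 57 uM ketoconazole as full inhibition.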

[7] = Cell Viability - LYMP2-001 (AID 921);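 also: 0% = DMSO only and full inhibition = tetraoctylammonium bromide control wells; nearly all actives have a fitted effect of over 70% in size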
In short: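 A lymphoblastoid cell line of human origin was treated with library compounds across a concentration series for 24 hours, and viable cell number was estimated from ATP-driven luciferase light output. Hill modeling gave AC50.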

[8] = MultiTox-Fluor Cytotoxicity Assay - LYMP1-001 - Live Cells (AID 947);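 also: 0% = DMSO only and full inhibition = tetraoctylammonium bromide control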
[9] = Cell Viability - LYMP2-005 (AID 967); also: potency is read from the fitted curve at half-maximal effect
In short: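 Luciferase-based ATP quantitation served as the viability measure in human lymphoblastoid LYMP2-005 cells exposed to test compounds for 24 h at 37 C in complete culture medium. Potency (AC50) was obtained by fitting concentration-response curves with the Hill equation.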

[10] = Cell Viability - LYMP2-015 (AID 971);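 also: 0% = DMSO only and full effect = 92 µM tetraoctylammonium bromide; nearly all actives have a fitted effect of over 55% in size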
In short: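 LYMP2-015 human lymphoblastoid cells (2500/well) in complete medium, compound-treated 24 h at 37 C; viability read as cellular ATP by CellTiter-Glo luminescence after 30 min at room temperature. AC50 from Hill-equation fits of qHTS concentration-response data.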

[11] = qHTS assay for small molecule antagonists of retinoid X receptor alpha signaling (AID 588546; active = well fitted inhibition curve with a large enough effect in the signal ratio, with a control signal flat, not every such curve was filed as active; the % refers to the signal ratio;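 also: cells stimulated with 9-cis-retinoic acid as agonist; % is scaled to controls: 0 for no effect and ±100 for the full control effect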); conditions: HEK293T RXRa-UAS-bla, beta-lactamase ratio, antagonist mode; measured here: W530 green channel, cytotoxicity proxy
In short: (§1)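 Beta-lactamase reporter inhibition, read as CCF4 fluorescence ratio (ex 405, em 460/530 nm) after 2 h at RT. HEK293T UAS-bla cells, 2500/well, were stimulated with 9-cis-RA at 500 or 100 nM final alongside test compound for 18 h at 37 C.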

[12] = molecular target: Retinoic acid receptor RXR-alpha (Homo sapiens) (UniProt P19793); assay: as above; conditions: HEK293T RXRa-UAS-bla, beta-lactamase ratio, antagonist mode
Chain of Retinoic acid receptor RXR-alpha (Homo sapiens) (P19793 whole entry, looked up): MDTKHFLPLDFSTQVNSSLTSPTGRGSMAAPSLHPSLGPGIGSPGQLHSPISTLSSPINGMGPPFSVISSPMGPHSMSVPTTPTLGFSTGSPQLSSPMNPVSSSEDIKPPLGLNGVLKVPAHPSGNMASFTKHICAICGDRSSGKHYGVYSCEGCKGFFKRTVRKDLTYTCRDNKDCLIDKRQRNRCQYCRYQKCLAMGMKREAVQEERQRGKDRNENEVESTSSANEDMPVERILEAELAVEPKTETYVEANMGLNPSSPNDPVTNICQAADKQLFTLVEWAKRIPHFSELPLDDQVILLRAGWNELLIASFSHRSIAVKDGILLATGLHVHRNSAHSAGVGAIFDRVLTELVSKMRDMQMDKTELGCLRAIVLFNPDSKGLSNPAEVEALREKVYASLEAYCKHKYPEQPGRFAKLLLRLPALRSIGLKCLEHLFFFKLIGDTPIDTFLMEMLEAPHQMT
In short: as §1

[13] = molecular target: Voltage-gated inwardly rectifying potassium channel KCNH2 (Homo sapiens) (UniProt Q12809); assay: qHTS Assay for Small Molecule Inhibitors of the Human hERG Channel Activity (AID 588834);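 also: top concentration of the series differs between compounds; % is scaled to controls: 0 for no effect and ±100 for the full control effect; lower thallium flux fluorescence means stronger hERG block; nearly all actives have a fitted effect of over 50% in size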
Chain of Voltage-gated inwardly rectifying potassium channel KCNH2 (Homo sapiens) (Q12809 whole entry, looked up): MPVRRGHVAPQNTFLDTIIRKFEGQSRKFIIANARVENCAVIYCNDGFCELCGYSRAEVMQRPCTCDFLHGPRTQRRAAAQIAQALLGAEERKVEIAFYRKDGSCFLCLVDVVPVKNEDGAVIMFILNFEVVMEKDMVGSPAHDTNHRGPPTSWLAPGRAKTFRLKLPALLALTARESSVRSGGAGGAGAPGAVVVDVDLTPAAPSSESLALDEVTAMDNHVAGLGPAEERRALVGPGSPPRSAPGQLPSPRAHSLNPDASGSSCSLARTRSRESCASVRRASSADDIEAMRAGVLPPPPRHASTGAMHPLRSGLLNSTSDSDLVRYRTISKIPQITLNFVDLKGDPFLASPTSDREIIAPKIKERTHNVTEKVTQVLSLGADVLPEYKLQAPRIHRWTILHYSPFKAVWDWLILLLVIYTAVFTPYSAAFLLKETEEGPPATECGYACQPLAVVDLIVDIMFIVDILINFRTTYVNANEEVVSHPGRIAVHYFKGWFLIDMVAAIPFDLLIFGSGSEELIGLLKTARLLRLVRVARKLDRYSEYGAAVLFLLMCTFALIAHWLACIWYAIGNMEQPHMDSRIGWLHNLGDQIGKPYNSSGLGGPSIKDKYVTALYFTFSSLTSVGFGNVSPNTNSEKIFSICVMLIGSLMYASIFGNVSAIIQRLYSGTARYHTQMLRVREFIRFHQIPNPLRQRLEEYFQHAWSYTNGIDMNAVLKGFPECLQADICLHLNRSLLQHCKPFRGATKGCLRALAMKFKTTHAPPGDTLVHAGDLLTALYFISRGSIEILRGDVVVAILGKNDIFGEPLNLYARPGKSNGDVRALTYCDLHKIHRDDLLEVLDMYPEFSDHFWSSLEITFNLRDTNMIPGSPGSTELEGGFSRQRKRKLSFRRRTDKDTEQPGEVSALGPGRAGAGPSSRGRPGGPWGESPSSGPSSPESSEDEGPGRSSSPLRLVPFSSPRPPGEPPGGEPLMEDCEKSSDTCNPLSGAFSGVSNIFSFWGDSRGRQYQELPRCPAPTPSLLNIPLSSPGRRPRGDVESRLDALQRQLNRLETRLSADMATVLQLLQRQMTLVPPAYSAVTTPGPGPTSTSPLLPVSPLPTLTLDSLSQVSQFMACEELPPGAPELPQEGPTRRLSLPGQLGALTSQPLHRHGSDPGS
In short: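 Blockade is seen as reduced FluxOR thallium-flux fluorescence in U2OS cells expressing hERG from a BacMam construct, in Opti-MEM with 2% FCS. Concentration-response data fitted to the Hill equation for AC50.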

[14] = qHTS assay for small molecule disruptors of the mitochondrial membrane potential - 5 hr assay (AID 651755; calls by dose curve; also: nearly all actives have a fitted effect of over 40% in size; also: potency is read from the fitted curve at half-maximal effect)
In short: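 HepG2, 2,000 cells/well, overnight attach; cpd or DMSO 5 hr, 37C/5% CO2; Mito-MPS 30 min 37C; fluor 490/535 + 540/590 nm.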

[15] = qHTS assay for environmental chemicals that activate the Aryl hydrocarbon Receptor (AhR) signaling pathway (AID 651777); conditions: 1A2-DRE human hepatoma cells, luciferase, 24 h; activation: stronger effect = higher value; also: % of control where 0% means no effect; nearly all actives have a fitted effect of over 15% in size
In short: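 Human hepatoma 1A2-DRE cells stably carrying a DRE/CYP1A2 promoter–luciferase reporter, 1,200 cells/well, exposed to compound 24 hr at 37 C. Luciferase read by One-Glo luminescence after 30 min at room temperature; increased signal marks AhR activation.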

[16] = molecular target: Nuclear receptor subfamily 1 group I member 2 (Rattus norvegicus) (UniProt Q9R1A7); assay: qHTS assay for small molecule activators of the rat pregnane X receptor (rPXR) signaling pathway (AID 651751; call rule not given here; also: 0% is about no effect); conditions: rPXR reporter cells, luciferase (One-Glo), 24 h
Chain of Nuclear receptor subfamily 1 group I member 2 (Rattus norvegicus) (Q9R1A7 whole entry, looked up): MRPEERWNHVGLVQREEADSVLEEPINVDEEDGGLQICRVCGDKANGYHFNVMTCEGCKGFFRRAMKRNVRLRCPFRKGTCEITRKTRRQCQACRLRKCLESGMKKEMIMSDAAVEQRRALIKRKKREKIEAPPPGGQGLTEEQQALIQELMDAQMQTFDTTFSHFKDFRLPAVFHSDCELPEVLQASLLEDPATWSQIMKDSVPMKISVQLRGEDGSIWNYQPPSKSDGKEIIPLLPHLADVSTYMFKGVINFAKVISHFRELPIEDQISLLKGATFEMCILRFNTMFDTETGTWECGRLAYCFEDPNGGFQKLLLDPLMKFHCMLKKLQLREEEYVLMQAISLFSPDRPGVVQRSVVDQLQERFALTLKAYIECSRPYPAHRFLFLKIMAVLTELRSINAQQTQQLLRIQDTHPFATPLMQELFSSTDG

[17] = qHTS assay for small molecule activators of the human pregnane X receptor (PXR) signaling pathway (AID 720659; call rule not given here; also: 0% is about no effect)
[18] = MultiTox-Fluor Cytotoxicity Assay - LYMP1-002 - Live Cells (AID 955);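 also: cells exposed to compound for 16 hours; % is scaled to controls: 0 for no effect and ±100 for the full control effect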
In short: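 Human lymphoblastoid LYMP1-002 cells, 2500/well, treated 16 h at 37 C in complete medium. Live-cell protease activity via GF-AFC fluorescence (Ex/Em 405/510) after 60 min reagent incubation; AC50 from Hill fits.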

[19] = molecular target: Thyroid hormone receptor beta (Homo sapiens) (UniProt P10828); assay: qHTS assay for small molecule agonists of thyroid hormone receptor beta signaling (AID 588545; calls by dose curve)
Chain of Thyroid hormone receptor beta (Homo sapiens) (P10828 whole entry, looked up): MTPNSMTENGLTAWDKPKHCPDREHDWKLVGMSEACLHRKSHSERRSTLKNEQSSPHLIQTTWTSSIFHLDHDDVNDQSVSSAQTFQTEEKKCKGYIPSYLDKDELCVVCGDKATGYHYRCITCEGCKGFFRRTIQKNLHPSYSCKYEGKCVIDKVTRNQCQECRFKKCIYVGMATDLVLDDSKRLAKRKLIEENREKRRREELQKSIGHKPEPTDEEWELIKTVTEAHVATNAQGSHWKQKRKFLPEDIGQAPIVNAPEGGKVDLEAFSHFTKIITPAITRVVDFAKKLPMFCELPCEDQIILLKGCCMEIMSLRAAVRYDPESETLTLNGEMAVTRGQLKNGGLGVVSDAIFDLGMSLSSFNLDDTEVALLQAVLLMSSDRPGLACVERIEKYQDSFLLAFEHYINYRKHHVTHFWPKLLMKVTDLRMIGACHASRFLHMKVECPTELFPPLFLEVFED
In short: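 Agonist activity was read as beta-lactamase CCF4 fluorescence (405 ex, 460/530 em), scaled between DMSO (0%) and 10 nM T3 (100%), then Hill-fitted for EC50 and efficacy. HEK 293 TR-UAS-bla cells in 2% charcoal/dextran FBS medium were exposed 18 h at 37 C.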

[20] = molecular target: Nuclear receptor ROR-gamma (Homo sapiens) (UniProt P51449); assay: qHTS assay for small molecule antagonists of the retinoid-related orphan receptor gamma (ROR-gamma) signaling pathway (AID 651802); also: nearly all actives have a fitted effect of over 60% in size; also: potency is read from the fitted curve at half-maximal effect
Chain of Nuclear receptor ROR-gamma (Homo sapiens) (P51449 whole entry, looked up): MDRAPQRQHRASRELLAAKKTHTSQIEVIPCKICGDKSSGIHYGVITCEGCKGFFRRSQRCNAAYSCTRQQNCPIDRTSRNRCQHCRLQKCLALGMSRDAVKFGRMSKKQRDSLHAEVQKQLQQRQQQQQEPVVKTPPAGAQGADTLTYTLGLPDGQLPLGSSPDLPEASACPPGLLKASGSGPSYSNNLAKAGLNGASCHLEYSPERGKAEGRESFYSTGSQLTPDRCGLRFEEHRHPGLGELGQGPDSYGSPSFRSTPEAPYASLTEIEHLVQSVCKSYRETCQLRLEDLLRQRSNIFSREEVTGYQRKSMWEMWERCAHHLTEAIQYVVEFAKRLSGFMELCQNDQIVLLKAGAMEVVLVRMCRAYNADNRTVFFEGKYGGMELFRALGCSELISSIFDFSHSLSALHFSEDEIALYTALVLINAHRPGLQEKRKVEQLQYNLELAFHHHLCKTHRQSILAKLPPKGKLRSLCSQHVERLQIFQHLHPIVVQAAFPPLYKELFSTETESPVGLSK
In short: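 CHO cells with TET-inducible ROR-gamma and RORE-luciferase reporter, dosed then doxycycline-induced. After 16 h at 37C, One-Glo luminescence read; decreased signal indicates antagonism.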

C=CCO
inactive: Potency [1] | Potency [2] | caspase-3 activation [3] 2.82% | outcome [4] | outcome [5] | Potency [6] | Potency [7] | outcome [8] | Potency [9] | Potency [10] | max response [12] 7.67% | Potency [13] | Potency [14] | activation [15] -0.568% | max response [16] -2.14% | outcome [17]
1.87%: max response [11]

CCCCCOC(=O)c1ccccc1C(=O)OCCCCC
-5.52%: max response [11]
inactive: caspase-3 activation [3] 0.132% | outcome [4] | outcome [5] | Potency [7] | outcome [8] | outcome [18] | Potency [9] | Potency [10] | Potency [19] | max response [12] -6.11% | Potency [14] | activation [15] 0.174% and 4.48% | Potency [20] | max response [16] 4.64% and 1.43% | outcome [17]

CCC/C=N/O
-10.3%: max response [11]
inactive: Potency [1] | Potency [2] | caspase-3 activation [3] -1.14% | outcome [4] | outcome [5] | Potency [6] | Potency [7] | outcome [8] | outcome [18] | Potency [9] | Potency [10] | Potency [19] | max response [12] -0.259% | Potency [13] | Potency [14] | activation [15] -0.464% | Potency [20] | max response [16] -0.891% | outcome [17]

Oc1ccc(Cl)c(Cl)c1Cl
inactive: Potency [1] | caspase-3 activation [3] 0.688% | outcome [5] | Potency [7] | outcome [8] | outcome [18] | Potency [9] | Potency [10] | Potency [19] | Potency [13] | activation [15] 3.11% | max response [16] 8.33% | outcome [17]

CCCCCCCCCCCCCl
inactive: Potency [1] | caspase-3 activation [3] 1.16% | outcome [4] | outcome [5] | Potency [6] | Potency [7] | outcome [8] | Potency [9] | Potency [10] | Potency [19] | max response [12] -4.83% | Potency [13] | Potency [14] | activation [15] 1.8% | max response [16] 3.36% | outcome [17]
-8.5%: max response [11]

c1ccoc1
inactive: Potency [1] | Potency [2] | outcome [4] | outcome [5] | Potency [6] | outcome [18] | Potency [9] | Potency [10] | Potency [19] | max response [12] -5.23% | Potency [13] | Potency [14] | activation [15] -0.801% | max response [16] 3.47% | outcome [17]
1%: max response [11]

CCOC(=O)CC(SP(=O)(OC)OC)C(=O)OCC (stereo not given)
7.78% and 5.62%: max response [11]
inactive: Potency [1] | Potency [2] | outcome [4] | outcome [5] | Potency [7] | outcome [8] | outcome [18] | Potency [9] | Potency [10] | Potency [19] | max response [12] -24.2% and 2.64% | Potency [13] | Potency [14] | activation [15] 1.9% and 4.95% | max response [16] -7.84% and -3.31% | outcome [17]

CN(C)C(=O)Cl
inactive: Potency [1] | Potency [2] | caspase-3 activation [3] -1.4% | outcome [4] | outcome [5] | Potency [6] | Potency [7] | outcome [8] | outcome [18] | Potency [9] | Potency [10] | max response [12] 8.18% | Potency [13] | Potency [14] | activation [15] -0.443% | Potency [20] | max response [16] -2.26% | outcome [17]
3.53%: max response [11]

ClC(Cl)Br
inactive: Potency [2] | caspase-3 activation [3] 0.703% | outcome [4] | outcome [5] | Potency [6] | Potency [7] | outcome [8] | outcome [18] | Potency [9] | Potency [10] | Potency [19] | max response [12] 5.56% | Potency [13] | Potency [14] | activation [15] 0.136% | Potency [20] | max response [16] -4.5% | outcome [17]
1.73%: max response [11]

N#C/C(N)=C(/N)C#N
-2.22%: max response [11]
inactive: Potency [2] | caspase-3 activation [3] 1.12% | outcome [4] | outcome [5] | Potency [6] | Potency [7] | outcome [8] | outcome [18] | Potency [9] | Potency [10] | Potency [19] | max response [12] 2% | Potency [13] | Potency [14] | activation [15] 0.971% | Potency [20] | max response [16] -1.96% | outcome [17]

Nc1ccc([N+](=O)[O-])cc1[N+](=O)[O-]
inactive: Potency [1] | Potency [2] | caspase-3 activation [3] 1.67% | outcome [4] | outcome [5] | Potency [6] | Potency [7] | outcome [8] | outcome [18] | Potency [9] | Potency [10] | Potency [19] | Potency [13] | activation [15] 0.484% | outcome [17]
active: Potency [14] 33.5 µM | Potency [20] 0.944 µM

[O-][Cl+]O
inactive: Potency [1] | Potency [2] | caspase-3 activation [3] 0.134% | outcome [4] | outcome [5] | Potency [6] | Potency [7] | outcome [8] | Potency [9] | Potency [10] | Potency [19] | max response [12] 22.2% | Potency [13] | Potency [14] | activation [15] 0.878% | Potency [20]
0.141%: max response [11]

[N-]=[N+]=[N-]
active: Potency [9] 2.51 µM
-3.73%: max response [11]
inactive: Potency [1] | Potency [2] | caspase-3 activation [3] 1.16% | outcome [4] | outcome [5] | Potency [6] | Potency [7] | outcome [18] | Potency [10] | Potency [19] | max response [12] 13.8% | Potency [13] | Potency [14] | max response [16] -8.68% | outcome [17]

C/C=C/C=O
inactive: Potency [1] | Potency [2] | caspase-3 activation [3] 0.559% | outcome [4] | outcome [5] | Potency [6] | Potency [7] | outcome [8] | outcome [18] | Potency [9] | Potency [10] | Potency [19] | Potency [13] | Potency [20] | max response [16] 18.2% | outcome [17]
